The whole screen tested about 50,000 compounds, of which about 800 (1.6%) showed an effect of 50% or more. This is one part of a sample in which strong results are shown more often than they occur.

The target of this assay is Bcl-2-like protein 10 (Homo sapiens) (UniProt Q9HD36). Nature of the assay: Phenotype converters, Bcl-B/TR3 peptide binding displacement, primary biochemical FP (AID 1240).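 Also: 0% = Bcl-B with tracer peptide and DMSO and 100% = tracer peptide lacking Bcl-B.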 Particulars: GST-Bcl-B / FITC-TR3 peptide fluorescence polarization; stronger effect = higher value; compound at 3.75 mg/L.
Chain of Bcl-2-like protein 10 (Homo sapiens) (Q9HD36 whole entry, looked up): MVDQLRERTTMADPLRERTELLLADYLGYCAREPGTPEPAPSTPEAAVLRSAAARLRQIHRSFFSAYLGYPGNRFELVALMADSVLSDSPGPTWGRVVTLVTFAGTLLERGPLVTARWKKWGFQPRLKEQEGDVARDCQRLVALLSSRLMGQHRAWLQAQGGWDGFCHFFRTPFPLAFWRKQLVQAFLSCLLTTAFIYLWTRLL
On to `CCOC(=O)c1c(NC(=O)c2ccc(Cl)cc2)sc2ccccc12`, for which the displacement stood at 39.1%. `Cc1n[nH]c(C)c1Sc1ccccc1N=Cc1cc(Cl)ccc1O`: the displacement is 0%. `CCCCc1c(C)nc2ccc(C(=O)O)cc2c1Cl`: the displacement is 1%.

With `COc1ccc(/C=C2\C(=O)NC(=O)N(c3cccc(Br)c3)C2=O)cc1OC`, the displacement came out at 120%.

`O=C1NC(=O)N(c2ccccc2Cl)C(=O)/C1=C\C=C\c1ccco1`: the displacement was 15.6%. Then `C#CCn1cc(/C=C2\C(=O)NC(=O)N(c3ccc(Cl)cc3)C2=O)c2ccccc21`, with 37.5%; and `Cc1ccc(NC(=O)c2cccc(C(=O)Nc3ccc(C)c(C)c3)c2)cc1C`, with -0.1%; and `COc1c(Cl)cc(Cl)cc1/C=C1\SC(NC(C)=O)=NC1=O`, with 74.7%. `Cc1ccc(N=Cc2c(O)c([N+](=O)[O-])cc3oc4c(c23)CCCC4)cc1C`: the displacement amounted to -1.4%. As for `COc1cccc(/C=c2/sc3nc4ccccc4n3c2=O)c1`, the displacement stood at 92.4%. Regarding `Cc1cc(/C=C2/NC(=S)NC2=O)c(-c2ccccc2)n1-c1ccccc1`, the displacement was -14.7%. Take `COc1cc(/C=C2/C(=N)N3N=C(C(C)C)SC3=NC2=O)cc(Cl)c1OCCOc1ccccc1`: the displacement was -39%. Then `O=C(O)c1cc(S(=O)(=O)N2CCCCC2)ccc1O`, with -1.5%; and `CCN(CC)CCNC(=O)c1ccc(Cl)c(Cl)c1`, with -5.2%; and `CCN1CCN(Cc2c(O)ccc3ccccc23)CC1`, with 13.6%. Then `Cn1c(=O)c(C2=NS(=O)(=O)c3ccccc3N2)c(O)c2ccccc21`, with 2.1%; and `C=CCOc1ccc(/C=C2/C(=O)NN(c3ccc(C)c(Cl)c3)C2=O)cc1OC`, with 15.5%; and `C=CCN1C(=O)/C(=C\c2cc(Br)ccc2OCCOc2cccc(OC)c2)SC1=S`, with -43.6%. Then `O=C(Nc1ccccc1C(=O)O)c1ccc(N2C(=O)C3C4C=CC(C4)C3C2=O)cc1` (centres undefined), with -3.6%. For the molecule `COC(=O)C1=C(C)N(c2cccc(C)c2)C(=O)/C1=C\c1ccc(C(=O)O)cc1`, the displacement was 6.9%. Consider `CN1CCN(C(=O)C(=O)Nc2cccc3ccccc23)CC1`, for which the displacement was found to be -2.6%. Then `O=c1c2ccccc2nc(/C=C/c2c[nH]c3ccccc23)n1-c1ccc([N+](=O)[O-])cc1`, with -62.9%; and `COc1ccc(C(=O)N2CCN(Cc3cccc(Oc4ccccc4)c3)CC2)cc1OC`, with 6.4%; and `O=c1oc(-c2ccco2)nc2ccc(Cl)cc12`, with 13.6%.

Regarding `COc1cccc(-n2c(O)c(C=Nc3cccc(Cl)c3)c(=O)[nH]c2=O)c1`, the displacement is -3.7%. Regarding `Cc1cccn2c(=O)c(C=O)c(N3CCC(C)CC3)nc12`, the displacement is 17%.

On to `COc1cc(/C=C2/SC(=S)NC2=O)ccc1OCc1ccc(I)cc1`, for which the displacement came to -8.4%. Turning to `COc1cc(/C=C2\N=C(c3cccc(Br)c3)OC2=O)cc(OC)c1OC`, the displacement stood at 72.6%. As to `O=c1c(Oc2ccccc2Br)c(C(F)(F)F)oc2cc(O)ccc12`, the displacement turned out to be 3%. On to `COc1ccc(N2C(=O)NC(=O)/C(=C\c3ccc(C)cc3)C2=O)cc1`, for which the displacement is -6%. `N#C/C(=C\N1CCOCC1)c1ccccc1`: the displacement turned out to be -0.9%. On to `COc1cc(OC)c([N+](=O)[O-])cc1/C=C1/C(=O)NC(=O)N(c2ccc(Br)cc2)C1=O`, for which the displacement was 8.8%. As for `N#Cc1c(NC(=O)c2ccc(S(=O)(=O)c3ccccc3)cc2)sc2c1CCCC2`, the displacement was determined as 83.9%.

Take `Cc1onc(-c2ccccc2Cl)c1C(=O)NC12CC3CC(CC(C3)C1)C2`: the displacement was 1%. Turning to `Cc1ccc(-c2[nH]n3c(=O)cc(-c4ccccc4)nc3c2C)cc1`, the displacement is 15.2%. Take `CCOC(=O)CN1C(c2ccccc2OC)Nc2ccc(Br)cc2C1c1ccccc1` (centres undefined): the displacement came out at 15.6%. Turning to `O=C(Nc1ccc(Cl)c(Cl)c1)C(c1ccccc1)c1ccccc1`, the displacement is 15.4%. With `COC(=O)c1cccc(S(=O)(=O)N2CCOCC2)c1`, the displacement was -16%. On to `Cc1cc(N2C(=O)NC(=O)/C(=C\c3cn(C)c4ccccc34)C2=O)ccc1Br`, for which the displacement turned out to be 126%. Regarding `COc1ccc(C2C(C(C)=O)=C(O)C(=O)N2c2nc3ccccc3s2)cc1OC` (centres undefined), the displacement was -10.4%. For `CCCCN1C(=O)/C(=C/C=C/c2ccccc2)SC1=S`, the displacement amounted to -0.6%. With `C(=C(\c1ccccc1)c1nc2ccccc2[nH]1)/c1ccco1`, the displacement was 2.2%. As for `O=C1OC(c2ccccc2F)=N/C1=C\c1ccc2c(c1)OCO2`, the displacement amounted to 80%. With `COc1ccc(/C=C2\C=C(c3ccc(Cl)cc3)OC2=O)cc1OC`, the displacement is 147%.

As to `COCCCNc1ccc2c3c(nc(=O)n2C)-c2ccccc2C(=O)c13`, the displacement came out at 139%.

For the molecule `NC(=O)Cn1cc(/C=C2\C(=O)NC(=O)N(Cc3ccccc3)C2=O)c2ccccc21`, the displacement was 17%.

In the case of `C=CCN1C(=O)/C(=C\c2ccc(OCc3ccc(Br)cc3)c(OC)c2)SC1=S`, the displacement is -11.3%. On to `Cc1cc(C)c2nc3s/c(=C\c4ccc([N+](=O)[O-])cc4)c(=O)n3c2c1`, for which the displacement was determined as -6.3%.

On to `COc1ccc(N2C(=O)c3cccc4c(N5CCNCC5)ccc(c34)C2=O)cc1`, for which the displacement was 37.2%. For `Cc1[nH]c2ccccc2c1/C=C/c1nc2ccccc2c(=O)n1Cc1ccccc1`, the displacement was -5.8%. In the case of `Cc1ccc(OCC(=O)N/N=C\c2ccc(-c3ccc(Cl)cc3)o2)cc1`, the displacement came to 38.4%.

Take `Cc1ccc(-c2nn(-c3ccccc3)cc2/C=C(\C#N)C(N)=O)o1`: the displacement is 61.7%. Take `COc1cc(/C=C2\C=C(c3ccc(Br)cc3)OC2=O)c([N+](=O)[O-])cc1OC`: the displacement is 55%.

Turning to `Cc1ccc(N2C(=O)C(Cl)=C(Nc3ccccc3F)C2=O)c(C)c1`, the displacement came to 71.5%.

For the molecule `COc1ccccc1N1C(=O)/C(=C/c2ccc(N(C)C)cc2)SC1=S`, the displacement came out at -8.2%. Then `O=c1[nH]c(=S)[nH]c2c1C1(CCCC1)Cc1ccccc1-2`, with -4.2%; and `O=C1NC(=S)N(c2ccccc2)C(=O)/C1=C/c1ccc(-c2ccc([N+](=O)[O-])cc2)o1`, with -1.5%. On to `CCOC(=O)COc1cc(Br)c(/C=c2\sc3nc4ccccc4n3c2=O)cc1OC`, for which the displacement amounted to 11.1%. Then `COCCOC(=O)c1c(C)oc2c1cc(NS(=O)(=O)c1ccc(F)cc1)c1ccccc12`, with 18%. Turning to `COc1cc(/C=C2\C(=O)NC(=O)N(c3ccc(Cl)cc3)C2=O)cc(Cl)c1OC`, the displacement was determined as -2.2%. `CCc1ccc(-c2nc3cc(NC(=O)c4ccccc4OC)ccc3o2)cc1`: the displacement was 8.5%. Turning to `CN(C)c1ccc(NS(=O)(=O)c2ccccc2[N+](=O)[O-])cc1`, the displacement worked out at 9.8%. `Cc1ccccc1OCCn1cc(/C=C2/SC(=S)N(C)C2=O)c2ccccc21`: the displacement came out at 11.6%. Turning to `O=C(Nc1ccc2nc(SCCOc3ccccc3)sc2c1)c1ccccc1Cl`, the displacement was -3.4%. Turning to `Cn1c(=O)c(-c2ccccc2N)nc2ccccc21`, the displacement amounted to -5.4%. Regarding `C=COCCNC(=O)C(=O)Nc1ccc(F)cc1`, the displacement is 5%. Then `O=C(N/N=C/c1ccccc1)c1cc(Br)ccc1O`, with 7.4%; and `O=C(CC1Nc2ccccc2NC1=O)Nc1cccc(C(=O)O)c1` (centres undefined), with -2.4%. Regarding `O=C(/C=C/c1ccc(-c2ccc([N+](=O)[O-])cc2)o1)c1cc2ccccc2o1`, the displacement came out at 190%. In the case of `CC(=NCCc1ccccc1)c1c(C(F)(F)F)[nH]n(-c2nc3ccccc3s2)c1=O`, the displacement came to -8.3%. Then `Cc1ccc2c(c1)C1C=CCC1C(C(=O)O)N2` (centres undefined), with 142%; and `c1ccc2nc(NCc3ccncc3)ccc2c1`, with -8.8%.

As to `COc1cc(/C=C2/SC(=S)N(C)C2=O)ccc1OCc1ccc(Br)cc1`, the displacement came out at 88.9%. Consider `COc1ccc(OC)c(NC(=O)CN(c2ccc(Br)cc2)S(C)(=O)=O)c1`, for which the displacement was -12.8%.

As for `N#Cc1c(NC(=O)c2ccc(C(=O)O)cc2C(=O)O)sc2c1CCCC2`, the displacement was 11%.

Consider `COc1cc([N+](=O)[O-])ccc1-c1ccc(/C=C(/C#N)C(=O)Nc2cccc(Br)c2)o1`, for which the displacement is 92.4%. For `O=C(COc1ccccc1[N+](=O)[O-])Nc1ccc2oc(-c3cccc4ccccc34)nc2c1`, the displacement turned out to be 56.9%. With `CCOc1ccc(N(CC(=O)Nc2cccc3cccnc23)S(=O)(=O)c2ccccc2)cc1`, the displacement amounted to -39.5%. Then `Cc1ccc(C(=O)/C=C/Nc2cccc(O)c2)cc1`, with -0.4%; and `Cc1sc2nc(SCC(=O)NCCO)n(-c3ccccc3)c(=O)c2c1C`, with 1.9%. Then `NC(=O)c1ccc(Sc2nc3ccccc3s2)c([N+](=O)[O-])c1`, with 1.4%. Then `COc1ccccc1OCC(=O)Nc1ccc2c(c1)OCCO2`, with 2.2%; and `COc1cccc(/C=C2\SC(=S)N(C3CCCCC3)C2=O)c1O`, with -3.3%.

As to `Cn1c2ccccc2c2cc(C3Nc4ccccc4C(=O)N3Cc3ccco3)ccc21` (centres undefined), the displacement is 10.3%. Turning to `CCCNc1nc(OCC(F)(F)F)nc(OCC(F)(F)F)n1`, the displacement turned out to be 12.4%. `COc1ccc(C2SCC(=O)N2CCc2ccc(OC)c(OC)c2)c(OC)c1` (centres undefined): the displacement came to -6.4%.

Regarding `CCOc1ccc(N2C(=O)NC(=O)/C(=C/c3cc(Br)c(OCC)c(OC)c3)C2=O)cc1`, the displacement was -6.7%.

As to `CCOC(=O)c1ccc(-c2ccc(/C=C3/C(=O)NN(c4cccc(Cl)c4)C3=O)o2)cc1`, the displacement was -1.9%.

In the case of `COc1ccc(/C=C2/SC(N)=NC2=O)c(OC)c1`, the displacement was -3.2%. For the molecule `O=C(/C=C/c1ccc(-c2cccc([N+](=O)[O-])c2)o1)c1cc2ccccc2o1`, the displacement stood at 119%. Then `COc1cc(OC)c(OC)cc1/C=N/NC(=O)CSc1nc2ccccc2[nH]1`, with 0.1%; and `Fc1cc(F)c(F)c(SCCc2ccncc2)c1F`, with 5.9%. As to `Cc1cccc(C(=O)NNC2=CC(=O)CC(C)(C)C2)c1O`, the displacement stood at 37.5%. On to `COc1ccc(C2C(C(=O)c3cccs3)=C(O)C(=O)N2c2nncs2)cc1` (centres undefined), for which the displacement worked out at 143%. Turning to `O=C(NC1CCCCCC1)c1cccc(Cl)c1`, the displacement is 4.5%.

`CN(C)N1C(=O)c2ccc3c4c(ccc(c24)C1=O)CC3`: the displacement amounted to 6.4%. Take `CC1(C)CC(NC(=O)c2ccccc2F)CC(C)(C)N1`: the displacement is -12.3%. With `CCOC(=O)C1=C(O)/C(=C/c2ccc(N(C)C)cc2)SC1=Nc1cccc(Cl)c1`, the displacement was -53.7%. Then `CCN(CC)c1ccc(N2C(=O)/C(=C/C=C/c3ccccc3)SC2=S)cc1`, with -4.2%.
